# MCF10A rereplic: DNA re-replication induction in MCF 10a cells | MCF 10A DNA re-replication, Hoechst nuclear intensity, 48 h | Potency, µM (highest dose often 46.1 µM), for the others: at the top dose activity, positive = re-replication, usual class: activators | hit rate 2.9% among 350,000; note: % of control where 0% means no effect; nearly all actives have a fitted effect of over 50% in size
# ELG1 repair inh: blocks ELG1-dependent DNA repair in HEK293T cells. hit rate 2.3% among 330,000. Potency, µM (doses to about 46.1 µM), inactives show top-dose activity change, negative = inhibition, most hits filed as inhibitors. HEK293T ELG1-luciferase reporter, luminescence, 16 h; DNA damage induced by 5-fluorouridine; note: % is set by controls: 0 for no effect and ±100 for the full control effect; nearly all actives have a fitted effect of over 55% in size
#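 In this reporter screen, reduction of luminescence relative to DMSO vehicle indicated activity. Compounds and 5-fluorouridine were added together to 2,000 cells per well, incubated for 16 hr at 37 °C, then developed with ONE-Glo.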
# KB-3-1 tox: kills parental KB-3-1 adenocarcinoma cells; KB-3-1 viability, CellTiter-Glo ATP luminescence, 72 h; Potency, µM (series often up to 46.1 µM), most hits filed as cytotoxic; hit rate 1.4% among 400,000; AID 1347075; note: % is set by controls: 0 for no effect and ±100 for the full control effect; nearly all actives have a fitted effect of over 60% in size
#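 Luminescent ATP read-out (CellTiter-Glo) measures survival of drug-naive KB-3-1 cells after 72 h compound exposure at 37 °C. Titration series was screened from lowest to highest concentration, with DMSO vehicle plates as background controls.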
# KB-V1 MDR tox: kills drug-selected multidrug resistant KB-V1 cells; Potency, µM (top dose mostly 46.1 µM), actives largely listed as cytotoxic; hit rate 3.4% among 400,000; KB-V1 MDR cells viability, CellTiter-Glo, 72 h; note: % is set by controls: 0 for no effect and ±100 for the full control effect; nearly all actives have a fitted effect of over 60% in size
#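 KB-V1 cells (P-gp-expressing MDR subline of KB-3-1) in phenol-red-free DMEM with 10% FBS were exposed to library compounds over a concentration series for 72 h at 37 degrees C. Viability read by CellTiter-Glo luminescence; concentration-effect curves fitted after normalization.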
# SW480 rerep: induces DNA re-replication in SW480 colon adenocarcinoma cells | SW480 DNA re-replication, Hoechst DNA content imaging, 48 h | Potency, µM (doses to about 46.1 µM), inactives show at the top dose re-replication activation, most hits filed as activators | hit rate 1.8% among 340,000 | AID 624297; note: % of control where 0% means no effect; nearly all actives have a fitted effect of over 55% in size
#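 Image-based read-out: total Hoechst fluorescence of nuclei (405 nm excitation, 500-530 nm emission), with hits raising the fraction of high-intensity nuclei. SW480 colon cells incubated 48 hr with compounds at 37 C.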
# * marks the source's active call; other numbers are inactive results; i = inactive; u = inconclusive; x = no result given; [ ] = another dose, or the depositor's remark. Rows were chosen to be rich in hits. Some 8.2% of all compounds tested hit in one or more screens of this group. Calls come from the whole dose curve; as a rule, active = well fitted curve in the direction sought with a large enough effect; inconclusive = small, poorly fitted or top-dose-only effect, or another doubt; inactive = no such curve, though single readings can be large; an effect the other way counts as inactive or inconclusive. Potency is the fitted concentration of half-maximal effect.
SMILES,MCF10A rereplic,ELG1 repair inh,KB-3-1 tox,KB-V1 MDR tox,SW480 rerep
CCc1ccccc1NC(=O)c1ccc2c(c1)N(Cc1cc(C)ccc1C)C(=O)c1ccccc1S2(=O)=O,x,x,i,i,x
CCOC(=O)Cn1ccc2cc(S(=O)(=O)N3CCCC3)ccc21,x,x,i,i,x
COc1ccc([C@H]2CC(=O)C=C(c3ccc4[nH]ccc4c3)C2)cc1OC,-4.9%,-27.6%,i,i,3.1%[9.22 µM]
Cc1ccccc1OCc1nnc(SCc2cc(=O)c3cc(F)ccc3[nH]2)n1C,x,x,20.6µM*,i,x
CCCCC(O)(c1ccccc1)C(CN1CCOCC1)c1ccccc1 (centres undefined),-8.8%,-15.3%,i,i,-2.2%
CCN(CC(=O)Nc1ccc2c(c1)OCCO2)C(=O)C(C)Oc1ccc(Cl)cc1 (centres undefined),2.3%,-2.3%,i,i,u
C=Cc1ncc(OC)c2c1[nH]c1ccccc12,u,4.5%,5.8µM*,i,u
c1cnc2c(SCc3ccc(-c4nnco4)cc3)cccc2c1,3.9%,u,i,14.6µM*,u
O=C(COc1cccc(NC(=O)c2cccs2)c1)c1ccc(F)cc1,u,u,i,7.31µM*,0.3%
CCOc1ccc(-n2ccn3c(CC(C)CC(=O)O)nnc3c2=O)cc1 (centres undefined),x,x,i,i,x
CC1=C(C(=O)N2CCCCCC2)CC(CC(=O)NCCCCc2ccccc2)C(=O)N1Cc1ccccc1 (centres undefined),x,x,i,i,x
Cc1cccc(Nc2nc(N3CCOCC3)nc(N3CCOCC3)n2)c1,5.2%,7.3µM*,i,i,27.5%
Cc1sc2nc(SCC(=O)OC(C)C)n(C)c(=O)c2c1C,11.6%,u,i,14.6µM*,-8.8%
CCOC(=O)C1=C(C)NC(=O)NC1c1ccc2c(c1)OCO2 (centres undefined),-4.5%,18.6%,i,i,10.6%
CSc1cc(-c2ccccc2)n(Cc2ccccc2Cl)c(=O)c1C#N,3.66µM*,u,4.61µM*,u,6.51µM*
COc1ccc(NC(C)=O)cc1NC(C)C(=O)Nc1ccc(S(=O)(=O)N2CCCCC2)cc1 (centres undefined),u,5.4%,x,x,14.9%
COc1ccc(/C=C/c2nccc3c2[nH]c2ccccc23)cc1,x,x,i,i,x
Cc1ccc(NC(=O)CSC(C)C(=O)OCc2cc(=O)oc3cc(O)ccc23)cc1 (centres undefined),x,x,i,i,x
Cc1cc(C)cc(C(O)c2ncc(-c3ccc4ccccc4c3)[nH]2)c1 (centres undefined),x,x,i,i,x
COc1cccc(C2CC(=O)Nc3cc(C)c(C)cc32)c1 (centres undefined),x,x,u,20.6µM*,x
CCCCCCCCCc1nc2sc3c(c2c(=O)n1NC(=O)c1ccc([N+](=O)[O-])cc1)CC(C)(C)OC3,6.51µM*,-10.5%,i,u,9.2%
Cc1cn(CC(=O)NCc2nc3ccccc3[nH]2)c(=O)[nH]c1=O,x,x,i,i,x
Cc1c(C(=O)NCc2ccoc2)oc2ccc3c(c12)C(=O)CC(C)(C)O3,u,u,i,18.4µM*,4.5%
COc1ccc(CCNC(=O)c2c(O)nc3c(C)cccn3c2=O)cc1OC,x,x,i,6.51µM*,x
CCCCN(C)S(=O)(=O)c1ccc(C(=O)Nc2nnc(C3=COCCO3)o2)cc1,15.9%,14.6µM*,i,u,6.2%
SMILES,MCF10A rereplic,ELG1 repair inh,KB-3-1 tox,KB-V1 MDR tox,SW480 rerep
N=c1c(C(=O)NC2CCCC2)cc2c(=O)n3ccccc3nc2n1CCN1CCOCC1,u,-0.5%,i,i,2.82µM*
CCOC(=O)N1CCN(CCC(=O)c2ccc(Cl)cc2)CC1,u,0.1%,20.6µM*,u,u
COc1ccc(-c2cc(C(=O)NC3CCCC3)c3ccccc3n2)cc1OC,16.8%,x,i,i,0.6%
CN1CCN(c2ccccc2NC(=O)c2ccc([N+](=O)[O-])o2)CC1,14.6µM*,9.2µM*,x,x,2.31µM*
Cn1nc(C2CC2)cc1NC(=O)C1(C)CCN1C(=O)CC(c1ccccc1)c1ccccc1 (centres undefined),x,x,i,i,x
Cc1ccc(-n2ncc3c(N4CCCC4)ncnc32)c(C)c1,9.2%,1.4%,i,i,-3.1%
CC(C)(CC(=O)OCC(=O)Nc1ccccc1F)CC1=NS(=O)(=O)c2ccccc2N1,1.6%,9.2µM*,i,i,7.1%
O=C(Nc1ccccn1)C1CCN(c2ncnc3c2nc2n3CCCCC2)CC1,-4.4%,2.59µM*,i,i,-5.7%
COc1ccc(-c2nc(C#N)c(N3CCc4ccccc4C3)o2)cc1OC,u,u,i,2.06µM*,7.5%
O=S(=O)(c1ccc(NC(=S)Nc2ccc(OC(F)F)cc2)cc1)N1CCOCC1,0.5%,1.4%,i,23.1µM*,-5.5%
Cc1ccc(S(=O)(=O)N(CC(=O)N/N=C/c2cccc(Cl)c2)c2cccc3cccnc23)cc1,u,x,u,u,16.4µM*
O=C(CSc1nc2c([nH]c3ccccc32)c(=O)n1-c1ccc(Cl)cc1)N1CCc2ccccc21,x,x,i,i,x
CCOC(=O)c1cnc(-c2ccccc2O)nc1Cl,-9.2%,u,i,i,1.9%
CC(C)(O)c1[nH]c2cc(F)ccc2c1C(C)(C)O,-23.2%,-11.3%,i,u,u
O=C1C[C@@H]2c3c(cccc3CN1Cc1ccccc1Br)C[C@@H](O)[C@H]2O,u,x,i,i,-7.0%
Cc1noc(C)c1S(=O)(=O)N1CCC(C(=O)Nc2ccc(OC(F)(F)F)cc2)CC1,15.8µM*,u,i,i,2.6%
O=C(C1CCCCC1)N1CCCC(c2nc(-c3ccc(F)cc3)no2)C1 (centres undefined),26.2%,0.0%,i,20.6µM*,-3.5%
O=C(COc1ccc(Br)cc1Cl)NNC(=O)c1ccccc1,-9.4%,22.7%,i,i,1.5%
Cc1ccc(C)c(Cn2c(=O)n(CCCC(=O)NCc3ccco3)c(=O)c3sccc32)c1,13µM*,u,5.8µM*,u,u
Cc1ccccc1/C=N/NC(=O)Cc1ccc(Cl)cc1,u,-10.4%,i,i,-9.1%
COc1cccc(N2CCN(Cc3nnnn3C3CCCCC3)CC2)c1,-0.2%,2.7%,i,23.1µM*,1.2%
CCCS(=O)(=O)NC(=O)C1(C)CCN(C(=O)c2ccnc(Cl)c2)C1 (centres undefined),x,x,i,i,x

# Compound activity deposited in PubChem BioAssay by National Center for Advancing Translational Sciences (NCATS).
